In the library only some 3.4% were active in any assay of this set; here they are far more common.
HSF-1 act = increases HSF-1 driven luciferase reporter signal | NIH3T3-HGL HSF-1 luciferase reporter, MG132, 8 h; 100% = twice DMSO control signal | activation, % at 9 µM | 300,000 tested, 1.7% active | AID 504408;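 active means mean replicate activation of at least 50% with a set share of replicates each reaching 50%; inconclusive means only one of those two conditions met; inactive means mean below 50% and too few replicates reaching it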
esBAF inh = SWI/SNF esBAF complex inhibition. mouse ES cells, Bmi1-luciferase knock-in reporter, 24 h; 100% = twice the neutral-well signal. reporter increase, % at 12.5 µM. 350,000 tested, 2% active. AID 602393; in the data active means activation above about 40%; inconclusive means no clear call, values can overlap the other calls;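 further: a rise in the Bmi1 reporter signal indicates esBAF inhibition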
HSF1 inhib = HSF1 inhibition; NIH3T3-HGL HSE-luciferase, MG132-induced, luminescence 8 h; hits give low values; activity change, negative = inhibition, % at 7.5 µM (by protocol); 300,000 tested, 0.77% active; AID 2098;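 active means more than half of replicate wells show activity change below -50%, luminescence cut by over half; inconclusive means some wells, but at most half, below -50%; inactive means no replicate well below -50%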;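 further: luciferase reports HSF-1 transcriptional activity via heat shock element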
Vif imaging = HIV Vif inhibition; 340,000 tested, 0.35% active; HEK293T cells, Vif self-association by quenched fluorescence, imaging, 24 h; inhibition, % at 7.49 µM; in the data active means inhibition above about 50%, passing the limit was not always enough; inconclusive means no clear call, values can overlap the other calls; inactive means below about 31%
Ring1 derepress = esBAF inhibition confirmed by Ring1 de-repression | AID 743176 | mouse ESC E14, Ring1 mRNA RT-qPCR fold change | fold change at 33 µM | shares compounds with esBAF inh | 550 tested, under 10 active;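 active means Ring1 gene expression raised more than 2-fold over untreated cells in both replicates at either tested dose; inconclusive means only one replicate above 2-fold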;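 further: Ring1 transcript normalised to actin housekeeping signal by TaqMan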
Fgf4 repress = represses Fgf4 in mouse ESCs, confirming esBAF inhibition | mouse ESC E14, Fgf4 mRNA qPCR fold change; hits give low values | shares compounds with esBAF inh | 550 tested, 4% active | AID 743177 | Fgf4 expression fold change at 33 µM;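 active means Fgf4 expression under 0.8 fold of control in both repeat measurements at one or both tested doses; inconclusive means under 0.8 fold in just a single repeat measurement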;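 further: Fgf4 transcript normalised to actin in duplex TaqMan qPCR; cells exposed to compound for 24 h before lysis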
Bmi1 derepress = de-represses Bmi1 in mouse ESCs, confirming esBAF inhibition; shares compounds with esBAF inh; mouse ESE14 ES cells, Bmi1 mRNA qPCR fold; hits give high values; fold change at 33 µM; 550 tested, under 10 active; AID 743180;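 active means Bmi1 expression fold change above 6 at either tested concentration, seen in replicate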;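 further: higher fold means more Bmi1 de-repression and stronger esBAF inhibition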
A549 cytotox = A549 cell cytotoxicity; shares compounds with esBAF inh; plate reader; cell viability change % (negative = cytotoxic), % at 25 µM, hits read low; 550 tested, under 10 active; AID 743188; call rule not given here
HepG2 cytotox SP = kills or reduces viability of HepG2 cells. HepG2 cytotoxicity, plate reader; hits give low values. 550 tested, 4% active. shares compounds with esBAF inh. AID 743189. activity change, negative = inhibition, % at 25 µM; in the data active means activity change below about -50%
HEK293 cytotox SP = kills or reduces viability of HEK293 cells; activity change, negative = inhibition, % at 25 µM, hits read low; 550 tested, 3% active; shares compounds with esBAF inh; AID 743190; HEK293 cytotoxicity, plate reader; in the data active means activity change below about -38%, passing the limit was not always enough
Each line names hits and unclear results; the compound was inactive in the other large screens (follow-up assays come after a bar, where shown).

O=C1CN=C(c2ccccc2)c2ccccc2N1Cc1ccc(C(F)(F)F)cc1	none (no result: Vif imaging)
c1ccc(Nc2ccc3ccccc3c2)cc1	esBAF inh 74 (no result: HSF-1 act, HSF1 inhib) | Ring1 derepress inactive | Fgf4 repress inconclusive | Bmi1 derepress inactive | A549 cytotox inactive | HepG2 cytotox SP inactive | HEK293 cytotox SP inactive
CC=Cc1ccc2n(c1=O)C[C@H]1[C@H](CO)[C@@H](C(=O)OC)[C@@H]2N1S(=O)(=O)c1cccc(C)c1 (mixture of isomers)	none (no result: HSF-1 act, HSF1 inhib, Vif imaging)
CN1C2CCC1/C(=C/c1ccccn1)C(=O)/C2=C\c1ccccn1	Vif imaging 106 (no result: HSF-1 act, esBAF inh, HSF1 inhib)
N#Cc1cccc(-c2ccc([C@@H]3[C@@H](CO)N4CCCCN(C(=O)Cc5cccnc5)C[C@@H]34)cc2)c1	none (no result: HSF-1 act, HSF1 inhib, Vif imaging)
O=C(O)[C@@H]1[C@@H](CO)[C@@H]2Cn3c(ccc(-c4ccncc4)c3=O)[C@H]1N2C(=O)C1CCCCC1	none (no result: HSF-1 act, HSF1 inhib, Vif imaging)
Cc1cc(C(=O)N=Nc2c(O)n(C)c3ccccc23)c(C)o1	HSF-1 act 80
Cn1c(=O)oc(=O)c2ccccc21	none (no result: HSF-1 act, HSF1 inhib)
COC(=O)[C@H]1[C@H](CO)[C@H]2Cn3c(ccc(-c4cccc(OC)c4)c3=O)[C@@H]1N2CC1CC1	none (no result: HSF-1 act, HSF1 inhib, Vif imaging)
Cn1ncnc2c(=O)n(C)c(=O)nc1-2	HSF1 inhib -95
O=C(Cc1ccccn1)N1CCCCN2[C@@H](CO)[C@@H](c3ccc(-c4ccccc4F)cc3)[C@@H]2C1	none (no result: HSF-1 act, HSF1 inhib, Vif imaging)
O=C(NC1(C(F)(F)F)Oc2ccc(Cl)cc2O1)N1CCC2(CC1)OCCO2 (configuration not stated)	Vif imaging 78
CN1C(=O)C(=Cc2sc(=O)n(-c3ccccc3)c2N2CCCCC2)C(=O)N(C)C1=O	HSF-1 act 67 (no result: esBAF inh)
COc1ccc(-c2ccc3n2Cc2cnnn2-c2ccccc2-3)cc1	esBAF inh 82 (no result: HSF-1 act, HSF1 inhib, Vif imaging) | Ring1 derepress inactive | Fgf4 repress inactive | Bmi1 derepress inactive | A549 cytotox inactive | HepG2 cytotox SP inactive | HEK293 cytotox SP inactive
Cc1oc(-c2ccccc2Cl)nc1CN1C(=O)CN=C(c2ccccc2)c2ccccc21	HSF-1 act 95 (no result: Vif imaging)
COC(=O)[C@@H]1[C@@H](CO)[C@@H]2Cn3c(ccc(-c4ccc(OC)cc4)c3=O)[C@H]1N2C(=O)c1ccccc1F	none (no result: HSF-1 act, HSF1 inhib, Vif imaging)
O=c1[nH]cnc2nc(-c3ccc(N(CCCl)CCCl)cc3)[nH]c12	esBAF inh 74 (no result: HSF-1 act, HSF1 inhib) | Ring1 derepress inactive | Fgf4 repress inactive | Bmi1 derepress inactive | A549 cytotox -54 | HepG2 cytotox SP inactive | HEK293 cytotox SP -37
c1ccc(CCc2ccc3n2Cc2cnnn2-c2ccccc2-3)cc1	none (no result: HSF-1 act, HSF1 inhib, Vif imaging)

Screening results (PubChem)
